Source: PubChem
Not all results are given here.
aSyn 5UTR act: Activators via SNCA 5'UTR binding, MLPCN; alpha-synuclein 5'UTR reporter, activators screen; activity score, % (tested at 7.5 µM), hits read low; actives 7.1% (n = 300,000); AID 1814; in the data active = activity score below about -60%
* = called active by the depositor.

SMILES	aSyn 5UTR act
O=C(NCCc1ccccc1F)c1cccc2cccnc12	-146.6*
CSc1nsc(SCC(=O)Nc2ccc(F)cc2F)n1	-100.8*
c1ccc(-c2nnsc2Sc2ccccn2)cc1	-90.6*
O=C(Nc1ccccc1)Nc1ccc2ccccc2n1	-89.1*
CC(C)(C)c1ccc(C(=O)c2c[nH]c(C(=O)O)c2)cc1	-102.4*
CC(=O)Nc1nc2c(C)cc(NC(=O)C3CCCCC3)cc2s1	-96.3*
O=C(Nc1ccc(-c2nc3ccccc3o2)cc1)c1ccc2c(c1)OCO2	-65.8*
COc1ccc2c(c1OC)C(=O)OC2Nc1nc(-c2ccc(-c3ccccc3)cc2)cs1 (stereo not given)	-233.4*
O=C(NCCc1ccccc1)c1ccccc1NS(=O)(=O)N1CCCC1	-88.1*
O=C(NCCNc1ccccc1[N+](=O)[O-])c1cc(F)c(F)cc1Cl	-92.6*
O=C(Nc1ccccc1)Nc1ccccc1Br	-93.6*
Cc1ccc(N=C2NC(=O)/C(=C/c3cccn3C)S2)cc1C	-127.3*
O=C(Nc1ccc2ccccc2n1)c1ccccc1Cl	-70.9*
O=c1cnc2ccccc2n1Cc1ccc(Br)cc1	-65.0*
COc1ccc(-c2nnc(SCC(=O)N3CCOCC3)o2)cc1	-105.4*
C=CC[n+]1c(-c2ccc(Cl)cc2Cl)csc1Nc1ccc(NC(C)=O)cc1	94.4
Cc1ccc(C(=O)Cc2cc3ccccc3oc2=O)c(C)c1	-129.8*
COc1cc(NC(=O)C(C)C)ccc1NC(=O)c1ccco1	-92.1*
O=C(Nc1ccc(F)cc1F)c1csc(-c2ccccc2)n1	-95.3*
O=C(/C=C/c1ccc(O)c(O)c1)OCCc1ccccc1	-130.9*
COc1ccccc1NC(=O)C1=C(C)NC(=O)NC1c1ccccc1[N+](=O)[O-] (stereo not given)	-97.6*
O=C(/C=C/c1cccs1)c1ccc(Br)cc1	-95.8*
CC(C)(C)Cc1nnc(NC(=O)CCc2ccccc2)s1	-123.7*
O=C(NC(=S)Nc1ccc(Br)cc1)C1CCCCC1	-68.5*
CN(C)c1ccc(NC(=O)CSc2nc(N)c(C(=O)Nc3ccc(N(C)C)cc3)s2)cc1	-151.1*
SMILES	aSyn 5UTR act
COC(=O)c1c(NC(=O)c2nc3ccccc3s2)sc2c1CC(C)(C)NC2(C)C	104.2
Nc1ncccc1OCc1ccc(Cl)c(Cl)c1	-148.6*
Cc1cc(C)c(C(=O)/C=C/c2ccc(C(C)C)cc2)c(=O)[nH]1	-90.5*
O=C(OCC(=O)c1c[nH]c2ccccc12)c1ccco1	-102.2*
CSc1ccccc1NC(=O)c1cc(CC(C)C)on1	-177.8*
Oc1ccccc1-c1nnc(COc2ccc(Cl)cc2Cl)o1	-170.1*
CCOc1ccc(NC(=O)c2ccc3nccnc3c2)cc1	-113.4*
Clc1ccc(-c2nsc(N3CCOCC3)n2)c(Cl)c1	-125.7*
O=C(Nc1ccccc1)NC1CCCCCCC1	-106.2*
O=C(Nc1ccc(Cl)cc1)c1ccc2ncsc2c1	-227.5*
Cc1ccnc2nc(C(=O)Nc3ccc(N4CCOCC4)cc3)nn12	-73.0*
NC(=O)c1ccc2nc(NC(=O)c3ccc(N)cc3)sc2c1	-78.7*
Cc1cc(C)cc(NC(=O)Nc2ccc(-n3ccc(C(F)(F)F)n3)cc2)c1	-77.0*
Cc1ccc(NCC(=O)c2ccc(C)cc2)cc1	-125.0*
COc1ccc2[nH]c(=O)c(-c3noc(-c4ccccc4)n3)cc2c1	-121.4*
O=C(c1ccc2c3n(nc2c1)-c1ccc(Cl)cc1CO3)N1CCCCC1	-138.3*
CCOc1ccc(C(=O)Oc2ccc(NC(C)=O)cc2)cc1	79.9
COc1ccc(COc2ccc3ccc(=O)oc3c2)cc1	-232.3*
C/C(=N/NC(=O)c1ccc(C)s1)c1cccnc1	-70.4*
COc1ccc(C(=O)Nc2ccc3c(c2)nc2n3CCSC2)cc1	-67.2*
C/C(=N/NC(=O)c1ccc(Br)o1)c1cccs1	-72.9*
Cc1cccc(S(=O)(=O)N/N=c2\sc3ccccc3n2C)c1	-175.3*
Cc1ccc(NC(=S)NNC(=O)Nc2ccccc2)cc1	-131.7*
COc1ccc(-n2ncc3c(Nc4cccc(C)c4)ncnc32)cc1	-202.1*
CS(=O)(=O)N(CC(=O)Nc1ccccc1C(=O)NCCc1ccccc1)c1ccc2c(c1)OCCO2	-153.5*
SMILES	aSyn 5UTR act
O=C(Nc1ccc(-c2nnco2)cc1)c1ccccc1	-78.3*
Cc1nc2ccc(NC(=O)c3ccco3)cc2s1	-90.2*
N/C(=N\OC(=O)c1ccco1)c1cccc(Br)c1	-248.5*
N/C(=N\NC(=O)c1cccs1)c1cc2ccccc2oc1=O	-63.6*
Cc1ccc(NC(=O)C2=C(O)CCn3c2nc2ccccc23)cc1	-131.1*
Clc1ccc(Nc2ncnc3c2cnn3-c2ccccc2)cc1	-119.0*
Cc1cccc2c(=O)c(C(=O)NCc3cccs3)c[nH]c12	-110.4*
Cc1sc(NC(=O)C2=COCCO2)c(C(N)=O)c1C	-62.4*
COc1ccc(CNC(=O)c2noc3c2CCCC3)cc1	-102.7*
CCN(CC)c1ccc(C(=O)Nc2ccccc2)cc1[N+](=O)[O-]	-151.5*
CCCN1CCC(NC(=S)Nc2ccc([N+](=O)[O-])cc2)CC1	-80.4*
